PubChem BioAssay (NCI)
The panel holds about 83,000 compounds, 20% with a hit somewhere; the sample as a whole holds those more often.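 48-hour exposure, single concentration, 96-well plates; percent growth endpoint where 0 means no net growth. Active: below 10.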 A number with no mark means an inactive call. Activity calls are given as the source filed them.

Columns and labels:
Assay in all cases: NCI-60 one-dose screen, 48 h (100 = growth as untreated, 0 = no growth, -100 = all killed)
Details in all cases: 10 µM unless noted
DU-145 prostate = test system: DU-145 prostate
MALME-3M melanoma = test system: MALME-3M melanoma
MDA-MB-231 breast = test system: MDA-MB-231 breast
RXF 393 renal = test system: RXF 393 renal
SF-268 CNS = test system: SF-268 CNS
SF-295 CNS = test system: SF-295 CNS
SF-539 CNS = test system: SF-539 CNS
UACC-257 melanoma = test system: UACC-257 melanoma
M14 melanoma = test system: M14 melanoma
HCT-15 colon = test system: HCT-15 colon
HT29 colon = test system: HT29 colon
SNB-75 CNS = test system: SNB-75 CNS
SNB-19 CNS = test system: SNB-19 CNS
U251 CNS = test system: U251 CNS
PC-3 prostate = test system: PC-3 prostate
SK-MEL-5 melanoma = test system: SK-MEL-5 melanoma
UACC-62 melanoma = test system: UACC-62 melanoma
LOX IMVI melanoma = test system: LOX IMVI melanoma
SK-MEL-28 melanoma = test system: SK-MEL-28 melanoma

| Structure (SMILES) | growth (DU-145 prostate) | growth (MALME-3M melanoma) | growth (MDA-MB-231 breast) | growth (RXF 393 renal) | growth (SF-268 CNS) | growth (SF-295 CNS) | growth (SF-539 CNS) | growth (UACC-257 melanoma) | growth (M14 melanoma) | growth (HCT-15 colon) | growth (HT29 colon) | growth (SNB-75 CNS) | growth (SNB-19 CNS) | growth (U251 CNS) | growth (PC-3 prostate) | growth (SK-MEL-5 melanoma) | growth (UACC-62 melanoma) | growth (LOX IMVI melanoma) | growth (SK-MEL-28 melanoma) |
| --- | --- | --- | --- | --- | --- | --- | --- | --- | --- | --- | --- | --- | --- | --- | --- | --- | --- | --- | --- |
| COc1ccc(SC2c3ccc(O)cc3Oc3nc(N)c(C#N)c(N)c32)cc1 (stereo not drawn) | 93.1% | 99.3% | 101% | 122% | 57.3% | 76.8% | 52.1% | 106% | 105% | 85% | 101% | 84.7% | 78.6% | 60.9% | 56.1% | 55.7% | 105% | 33.7% | 106% |
| O=C(Nc1ccc(F)cc1)Nc1ccc(Br)c(C(F)(F)F)c1 | 22.3% | -6.11% (active) | 7.99% (active) | 26.8% | 22% | 3% (active) | 19.9% | 1.49% (active) | 15.3% | 8.12% (active) | 6.61% (active) | 22.2% | 19.8% | 11.6% | 4.68% (active) | 4.53% (active) | 21.7% | -16.7% (active) | 20.8% |
| CC(=O)c1cc2c(N)c(C(=O)Nc3cccc(Cl)c3)sc2nc1C | 87.3% | 102% | 87.5% | 79.7% | 93.2% | 84.3% | 85.3% | 82.5% | 67.1% | 72.4% | 82.3% | 82.6% | 91.3% | 91.4% | 74.4% | 43.2% | 56.2% | 89.5% | 92.9% |
| CCCc1nn2c(CCC(=O)c3nc4ccc([N+](=O)[O-])cc4[nH]3)nnc2s1 | 108% | 105% | 95.9% | 114% | 100% | 104% | 103% | 113% | 99.6% | 100% | 106% | 97.2% | 109% | 108% | 100% | 119% | 98.7% | 95.5% | 103% |
| CCOc1ccccc1C(=O)N1CCN(c2cc(Cl)cc(Cl)c2)CC1 | 8.76% (active) | 45.3% | 6.62% (active) | 40.9% | 30% | 17.9% | -4.39% (active) | 51.1% | -23.3% (active) | 11.2% | -27.4% (active) | 34.3% | 24% | 12.5% | 10.6% | -44.1% (active) | 19.5% | 17.7% | 54.7% |
| CC(C)(C)OC(=O)N1CC(Cn2cc(C(F)(F)F)c3c(Cl)ncnc32)C1 | -100% (active) | 80.6% | 0.765% (active) | -63.7% (active) | -86.9% (active) | 30.4% | 79.9% | -37.9% (active) | -87.4% (active) | -41.4% (active) | -62.2% (active) | -52.5% (active) | -89.8% (active) | -98% (active) | -75% (active) | -84.6% (active) | -78.1% (active) | -86.9% (active) | -79.6% (active) |
| C=CCn1c(SCC(=O)Nc2ccc(C(=O)/C=C/c3cc(OC)c(OC)c(OC)c3)cc2)nnc1-c1ccc(OC)cc1 | 5.32% (active) | 46.1% | 13.8% | -81.6% (active) | 5.5% (active) | -21.4% (active) | -17.6% (active) | 13.6% | 6.88% (active) | -1.54% (active) | -27.9% (active) | 6.75% (active) | 14.3% | -65.2% (active) | 25.1% | 1.15% (active) | -6.54% (active) | -43.5% (active) | 10.1% |
